Activity calls are given as the source filed them.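 How the source made its calls, unless noted: active means inhibition of the reporter signal at or above 50%; inactive means inhibition below 50%.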
Key:
[1] = inhibitors of TNFa-induced NFkB p65 translocation, primary screen, imaging, HUVEC, MLSMR starter and 10KST1 sets (AID 438;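 active means inhibition above 20% together with a positive visual image hit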;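 further: compound added about 3h40 before a 20 min TNFalpha stimulation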;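 on inhibition: signal is the nuclear over cytoplasmic p65 intensity ratio per well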); conditions: HUVEC TNFa-induced p65 nuclear translocation; cell count: measured here: nuclei count (cytotoxicity indicator), at 2.08 µM; inhibition: at 2 µM, stronger effect = higher value, 0% TNFa-plus-vehicle, 100% no-TNFa wells
[2] = reduction of polyQ htt aggregates in cells – imaging, exon1htt(103Q)mCFP cells, high-content imaging, primary screen (AID 483;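 active means visual image review flags a hit and inhibition of aggregation exceeds 20%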;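 further: compound exposure lasted 3 days before fixation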;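 on nuclei count: percent of the per-plate median nuclei count of sample wells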); conditions: exon1htt(103Q)mCFP cell line, aggregate imaging, at 2 µM; inhibition of aggregation: stronger effect = higher value; nuclei count: measured here: cell count, toxicity
[3] = endothelial E-selectin expression blockers – imaging, HUVEC, immunofluorescence, MLSMR starter and 10KST1 sets, primary screen (AID 487;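 active means visually confirmed hit in the image check and inhibition above 20%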;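 on inhibition: signal is fraction of cell area covered by stained E-selectin grains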;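 on nuclei count: 100% = median nuclei count of all wells on the same plate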); conditions: HUVEC TNFalpha-induced E-selectin immunofluorescence imaging, at 2 µM; inhibition: stronger effect = higher value; nuclei count: measured here: cell number, toxicity
[4] = target: Voltage-gated potassium channel subunit beta-2 (Rattus norvegicus) (UniProt P62483); test: inhibitors of rat Kvbeta2 reductase activity – biochemical, NADPH fluorescence, primary screen (AID 622;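 active means fluorescence slope higher than the sample average by over 3 SD, cut at about -0.22 in these data, passing the limit was not always enough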;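 further: slope of raw intensity against log time taken from 70 to 1610 s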); conditions: recombinant KvBeta, 4-cyanobenzaldehyde reduction, at 10 µM, stronger effect = higher value
Chain of Voltage-gated potassium channel subunit beta-2 (Rattus norvegicus) (P62483 whole entry, looked up): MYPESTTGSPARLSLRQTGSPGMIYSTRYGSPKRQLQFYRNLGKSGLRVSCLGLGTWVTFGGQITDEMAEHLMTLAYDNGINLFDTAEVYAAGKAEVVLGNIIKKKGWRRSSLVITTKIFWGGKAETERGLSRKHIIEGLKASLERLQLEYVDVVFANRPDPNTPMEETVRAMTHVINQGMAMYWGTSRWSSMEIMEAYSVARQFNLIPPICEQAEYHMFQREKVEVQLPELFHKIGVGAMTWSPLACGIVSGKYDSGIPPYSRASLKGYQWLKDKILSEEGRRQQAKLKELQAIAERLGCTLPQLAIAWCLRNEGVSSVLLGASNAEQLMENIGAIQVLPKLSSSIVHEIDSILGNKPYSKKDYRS

[5] = target: Voltage-gated potassium channel subunit beta-2 (Rattus norvegicus) (UniProt P62483); test: enhancers of rat Kvbeta2 NADPH turnover – biochemical, NADPH fluorescence, primary screen (AID 623;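 active means NADPH fluorescence slope more negative than the mean of all samples by about 3 SD, 99.7% confidence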;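 further: fluorescence intensity change per second fitted from 20 to 320 s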); conditions: Recombinant KvBeta, NADPH fluorescence decrease slope, 10 min; at 10 µM; stronger effect = lower value
[6] = target: Alpha-2C adrenergic receptor (Homo sapiens) (UniProt P18825); test: compounds altering alpha2C-coupled GIRK flux – cell-based, HEK293 alpha2C/GIRK1/2, thallium flux, primary screen (AID 624;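 active means fluorescence slope after compound addition differing from the mean of all screened samples at 99.7% confidence, in either direction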;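 further: slope of fluorescence ratio to pre-addition baseline per second over 15 to 24 s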); conditions: thallium flux BTC fluorescence, at 10 µM, actives lie on both sides
Chain of Alpha-2C adrenergic receptor (Homo sapiens) (P18825 whole entry, looked up): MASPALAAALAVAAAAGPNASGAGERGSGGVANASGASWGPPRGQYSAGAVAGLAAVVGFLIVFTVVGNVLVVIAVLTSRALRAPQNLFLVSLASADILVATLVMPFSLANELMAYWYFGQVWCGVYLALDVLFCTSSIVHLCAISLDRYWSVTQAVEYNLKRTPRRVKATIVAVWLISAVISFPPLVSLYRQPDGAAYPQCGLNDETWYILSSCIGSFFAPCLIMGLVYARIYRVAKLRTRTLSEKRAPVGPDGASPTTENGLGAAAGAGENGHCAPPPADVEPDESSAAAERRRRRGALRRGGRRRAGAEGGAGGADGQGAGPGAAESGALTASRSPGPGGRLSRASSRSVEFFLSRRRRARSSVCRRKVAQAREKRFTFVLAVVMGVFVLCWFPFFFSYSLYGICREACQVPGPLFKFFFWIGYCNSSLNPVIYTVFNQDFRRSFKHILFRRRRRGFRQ

[7] = blockers of RIG-like receptor reporter activation – cell-based, Sendai virus stimulus, luciferase, 10K MLSCN set, TLR/RLR signaling modifier project, primary screen (AID 602276;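 active means inhibition at or above 50% at 10 µM; inactive means inhibition below 50%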;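 further: firefly luciferase from ISG56 promoter only with Renilla not read in this screen; 0% = Sendai virus plus DMSO and 100% = medium plus DMSO without virus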); conditions: HEK293 RL24 IRF3 luciferase reporter, at 10 µM, stronger effect = higher value
[8] = TLR3 IRF3 reporter activation blockers – cell-based, poly I:C stimulus, luciferase, 10K MLSCN set, primary screen (AID 602277); conditions: HEK293-TLR3 RL24 IRF3 luciferase reporter, at 10 µM, stronger effect = higher value

Row | SMILES | cell count [1] | inhibition [1] | inhibition of aggregation [2] | nuclei count [2] | inhibition [3] | nuclei count [3] | fluorescence slope [4] | NADPH fluorescence slope [5] | slope [6] | inhibition [7] | inhibition [8]
1 | COc1ccc(-c2cc3n(n2)CCc2nc4ccccc4n2-3)cc1 | 415 | -32.3% (inactive) | 30.7% (inactive) | 123% | 37% (inactive) | 127% | -0.433 (inactive) | -1.6e-05 (inactive) | 0.00599 (inactive) | 12.2% (inactive) | -17.1% (inactive)
2 | CCOc1ccccc1-n1c(SCC(=O)NC2CCCC2)nnc1-c1ccoc1C | 588 | -9.5% (inactive) | 35.7% (inactive) | 77.1% | 83.6% (inactive) | 62.7% | -0.543 (inactive) | 1.9e-05 (inactive) | 0.00524 (inactive) | 1.09% (inactive) | 11.6% (inactive)
3 | COc1ccc(OC)c(-c2nc3c(C)n[nH]c(=O)c3[nH]2)c1 | 536 | 10.3% (inactive) | 13% (inactive) | 18.1% | 9.1% (inactive) | 118% | -0.423 (inactive) | -6.2e-05 (inactive) | 0.00496 (inactive) | 8.37% (inactive) | 20.2% (inactive)
4 | COCCn1nnnc1C(c1cccs1)N1CCN(c2cc(C)ccc2C)CC1 (stereo not drawn) | 203 | 11.4% (inactive) | -9% (inactive) | 84.8% | -2.6% (inactive) | 96.9% | -0.618 (inactive) | 2e-05 (inactive) | 0.00567 (inactive) | 11.1% (inactive) | 16.2% (inactive)
5 | Cc1cc(=O)n(C)c(=O)n1CCCNc1ccccc1 | 489 | -13.1% (inactive) | -3% (inactive) | 126% | -19.5% (inactive) | 113% | -0.333 (inactive) | -3.7e-05 (inactive) | 0.00566 (inactive) | -2.79% (inactive) | 6.15% (inactive)
6 | CC(=O)OCC1OC(c2ccccc2)C(OC(C)=O)C(OC(C)=O)C1OC(C)=O (stereo not drawn) | 274 | -5% (inactive) | 15.4% (inactive) | 59.7% | -26.4% (inactive) | 106% | -0.351 (inactive) | -2.1e-05 (inactive) | 0.00646 (inactive) | 6.22% (inactive) | 34.3% (inactive)
7 | CC1(C)NC(=O)N(CC(O)COc2cccc(F)c2)C1=O (stereo not drawn) | 690 | -1.1% (inactive) | 8.4% (inactive) | 72.2% | -65.7% (inactive) | 105% | -0.592 (inactive) | -2.3e-05 (inactive) | 0.00622 (inactive) | -5.23% (inactive) | 19.5% (inactive)
8 | Cn1c(SCC(=O)Nc2ccc3c(c2)OCO3)nnc1-c1cnccn1 | 656 | 6.5% (inactive) | 3.7% (inactive) | 94.2% | 46.9% (inactive) | 91.7% | -0.366 (inactive) | -5.5e-05 (inactive) | 0.00395 (inactive) | 12.5% (inactive) | 24.2% (inactive)
9 | CC(C)CNC(=O)C1CC(=O)OC12CCCCC2 (stereo not drawn) | 661 | -32.6% (inactive) | 4.3% (inactive) | 96.4% | -18.4% (inactive) | 107% | -0.594 (inactive) | -6.1e-05 (inactive) | 0.00558 (inactive) | 12.4% (inactive) | 19.6% (inactive)
10 | C=Cn1nc(C)c2ccccc2c1=O | 655 | -2.6% (inactive) | 16.4% (inactive) | 114% | -27.2% (inactive) | 137% | -0.344 (inactive) | -2.7e-05 (inactive) | 0.00755 (inactive) | 3.73% (inactive) | 1.18% (inactive)
11 | C=CCn1c(-c2ccc(OC)cc2)nc2ccccc21 | 386 | -3.5% (inactive) | 1% (inactive) | 96.1% | -24.9% (inactive) | 86.4% | -0.488 (inactive) | -4.7e-05 (inactive) | 0.0046 (inactive) | -24.1% (inactive) | -54.6% (inactive)
12 | CCOC(=O)c1c(C)[nH]c(C(=O)COC(=O)c2ccc(F)c(S(=O)(=O)N3CCOCC3)c2)c1C | 376 | 4.8% (inactive) | -173% (inactive) | 6.6% | -27.2% (inactive) | 105% | -0.6 (inactive) | -5.1e-05 (inactive) | 0.00426 (inactive) | 5.38% (inactive) | 13.3% (inactive)
13 | Cc1ccc(CCC(=O)Nc2ccc(S(N)(=O)=O)cc2)o1 | 543 | 0% (inactive) | -16.3% (inactive) | 111% | -67.7% (inactive) | 99.7% | -0.614 (inactive) | 5.3e-06 (inactive) | 0.00583 (inactive) | -2.49% (inactive) | 2.2% (inactive)

Reference: PubChem BioAssay
